Hit rate of the full screen: of about 65,000 compounds, about 65 (0.1%) showed an effect of 50% or more. The sample as a whole holds a higher share of strong results than the screen did.

For this test, the target named is Tryptophan--tRNA ligase (Mycobacterium tuberculosis (strain ATCC 25618 / H37Rv)) (UniProt P9WFT3). Nature of the test: Biochemical assay for Mt-TrpRS. Conditions: 10 µM. Type of test: functional. Also noted: scale not given: direction of the effect not stated beside the values.
Chain of Tryptophan--tRNA ligase (Mycobacterium tuberculosis (strain ATCC 25618 / H37Rv)) (P9WFT3 whole entry): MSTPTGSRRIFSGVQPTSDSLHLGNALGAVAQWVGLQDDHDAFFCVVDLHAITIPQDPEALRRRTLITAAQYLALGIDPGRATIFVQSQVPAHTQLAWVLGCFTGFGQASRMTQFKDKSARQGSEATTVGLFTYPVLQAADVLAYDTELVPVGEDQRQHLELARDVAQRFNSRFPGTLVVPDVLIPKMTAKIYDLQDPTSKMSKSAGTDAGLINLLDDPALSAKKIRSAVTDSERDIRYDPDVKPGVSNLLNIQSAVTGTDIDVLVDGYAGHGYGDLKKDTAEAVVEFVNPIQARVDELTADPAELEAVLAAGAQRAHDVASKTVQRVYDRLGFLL
`Cc1nn(C)c(C)c1C1COCCN1C(=O)c1ccc(Cl)o1` (centres undefined): the Percent Effect was 80.8%.

In the case of `Cc1ccc(-c2noc(C3CCN3C(=O)c3ccn(C)n3)n2)s1` (centres undefined), the Percent Effect was -4.63%.

Consider `Cc1cnn(CC2CCCN2Cc2coc(-c3cccc(F)c3)n2)c1` (centres undefined), for which the Percent Effect is 4.37%.

In the case of `COc1c(CNC2CCCN(c3ncccn3)C2)c(C(C)C)nn1C` (centres undefined), the Percent Effect came to 67.7%.

Consider `COc1ccc(C[C@H]2CN(c3cc(OC)ncn3)CC[C@H]2OC)cc1`, for which the Percent Effect was 5.86%.

Take `Cn1cc(CN2CC[C@H]3OCC[C@@H](C(=O)NCc4ccco4)[C@@H]3C2)cn1`: the Percent Effect is 0.83%.

Regarding `CC(=O)N(C)C(c1cccc(F)c1)c1ccccn1` (centres undefined), the Percent Effect is 70.3%.

For the compound `CCN1CCCN(c2ccc(-n3ccc(C)n3)nn2)CC1`, the Percent Effect was determined as 1.17%.

In the case of `CN1CCc2nc(C3CCCN(S(=O)(=O)c4ccccc4)C3)ncc2C1` (centres undefined), the Percent Effect is -1.11%.

Regarding `CCN1C[C@@H]2[C@@H](OC)CCN(C(=O)c3cc(C)nn3CC)[C@@H]2C1`, the Percent Effect worked out at -1.95%.

Consider `O=C(NCC(F)(F)F)C(c1cccnc1)N1CCCC1` (centres undefined), for which the Percent Effect stood at 0.735%.

Regarding `O=C(NC1CC(F)(F)C1)[C@]12COC[C@H]1CN(Cc1cccnc1)C2`, the Percent Effect was found to be -2.86%.

For the compound `O=C(NC1CC1)N1CCC2(CC1)C(=O)NCCN2Cc1ccccc1`, the Percent Effect was determined as -5.09%.

For `CS(=O)(=O)N1C[C@@H]2OCC(=O)N(CC3CCC3)[C@@H]2C1`, the Percent Effect was -0.527%.

For the compound `CCn1cc(S(=O)(=O)NC(=O)CCc2c[nH]c3ccccc23)cn1`, the Percent Effect was 57.5%.

Take `Cc1ncoc1C(=O)N1C[C@H]2CCC[C@@]2(COCc2cccnc2)C1`: the Percent Effect is 1.59%.

With `Cn1ncc2c(N3CCCN4CCC[C@H]4C3)nc(C(C)(C)C)nc21`, the Percent Effect turned out to be 2.18%.

For the compound `Fc1cnc(N2CC[C@@H]3O[C@H](COCc4ccccn4)CC[C@@H]32)nc1`, the Percent Effect is -3.79%.

On to `CN(Cc1ccco1)[C@@H]1CN(Cc2ccc(F)cc2)[C@@H]2CCCO[C@H]12`, for which the Percent Effect was -5.38%.

For the compound `CC(C)CN(C)c1ccc(C(=O)N2CCCC2c2cnn(C)c2)cn1` (centres undefined), the Percent Effect came to 2.24%.

Take `Cn1cnnc1C1CCN(C(=O)CCCOc2ccccc2)CC1`: the Percent Effect was found to be -0.13%.

Regarding `CN(C)C(=O)c1cncnc1-c1ccc(CNC(=O)C2CCCO2)cc1` (centres undefined), the Percent Effect came to 59.1%.

As for `CC(C)C(NC(=O)C1CC1)c1cc(O)nc(-c2cccnc2)n1` (centres undefined), the Percent Effect is 2.42%.

For the compound `COCCc1noc(CN(C)C2CCCN(c3ccc(C)nn3)C2)n1` (centres undefined), the Percent Effect is 0.711%.

Regarding `CCN(CC)S(=O)(=O)N1CCCC1c1cccc(Nc2ncc(C)s2)n1` (centres undefined), the Percent Effect is 1.88%.

With `CN(C)C(=O)N[C@H]1CN(Cc2ccc3c(c2)OCO3)[C@@H]2CCCO[C@H]12`, the Percent Effect was determined as -1.66%.

On to `Cc1nn(C)c(N(C)C)c1CNCCCNS(C)(=O)=O`, for which the Percent Effect came to 24.1%.

Take `c1cncc(CN2CCO[C@H]3[C@H](OCCN4CCCC4)CC[C@@H]32)c1`: the Percent Effect is 2.57%.

As for `Cn1cnnc1C1CCN(C(=O)c2cc3c(s2)CCCC3)CC1`, the Percent Effect amounted to 83.8%.

Turning to `CC(NCc1c(C(C)C)nn(C)c1N1CCOCC1)C(=O)N(C)C` (centres undefined), the Percent Effect was found to be 71.4%.

For the compound `CN(Cc1cnn(C)c1)C(=O)CN1CCCC(Cn2cncn2)C1` (centres undefined), the Percent Effect is 85.4%.

In the case of `c1ccc(CN2CC[C@@H]3O[C@@H](COCCN4CCCC4)CC[C@@H]32)nc1`, the Percent Effect turned out to be 1.72%.

Take `CN1C(=O)CC(C(=O)O)C12CCN(Cc1ccc(Cl)c(F)c1)CC2` (centres undefined): the Percent Effect came to 54.6%.

Regarding `CN1C(=O)CC(C(=O)O)C12CCN(Cc1ccc(F)c(Cl)c1)CC2` (centres undefined), the Percent Effect stood at -3.47%.

With `CC(=O)Nc1ccc(CN2C[C@H]3CC[C@@H]2CN(c2ncccn2)C3)cc1`, the Percent Effect was 3.06%.

Consider `CC(=O)N1CCC1c1nc(-c2ccc(C)s2)no1` (centres undefined), for which the Percent Effect was 13.1%.

Consider `Cc1cc(CN2CCN(C(=O)NCc3ccco3)CC2)no1`, for which the Percent Effect worked out at 70.1%.

For the compound `Cc1ncsc1C(=O)N(Cc1cccs1)C1CC1`, the Percent Effect was -1.87%.

As for `CCn1cnnc1CNC(=O)NC(C)c1cccs1` (centres undefined), the Percent Effect was determined as -0.56%.

With `CCn1cc(NC(=O)NC(CO)Cc2c[nH]c3ccccc23)cn1` (centres undefined), the Percent Effect was determined as 2.58%.

As for `O=C(CC1CC1)N1CCC2(CC1)C(=O)NCCN2Cc1ccccc1`, the Percent Effect turned out to be 54.2%.

As for `Cc1cccnc1NCCNC(=O)c1cnc(-c2ccccn2)nc1O`, the Percent Effect is 2.7%.

Consider `Cc1cc(CN2CCN(C(=O)NCc3cccs3)CC2)no1`, for which the Percent Effect was found to be -4.93%.

For the compound `Cc1nnc2n1CCN(CC(=O)N1CCc3ccccc3C1)C2`, the Percent Effect is 18.8%.

With `CSC1=Nc2c(cnn2-c2cccc(Cl)c2)C2=NCCCN12`, the Percent Effect was 1.3%.

On to `Cc1nnc2n1CCN(Cc1csc(-c3ncccn3)n1)C2`, for which the Percent Effect amounted to 59%.

Turning to `CCn1nnnc1-c1cccc(NCc2nc(C)ccc2O)c1`, the Percent Effect is -6.59%.

On to `COCCN1C[C@H]2CCN(C(=O)Nc3ccccc3C)CC[C@H]2S1(=O)=O`, for which the Percent Effect turned out to be -4.45%.

For the compound `Cc1ncc2c(n1)CN(CC(=O)Nc1cc(C)on1)CC2`, the Percent Effect is 0.514%.

Regarding `O=S(=O)(c1ccccc1)N1C[C@@H]2COC[C@]2(COCC2CC2)C1`, the Percent Effect is 9.94%.

With `CC(C(=O)NCc1ccc(N2CCCCC2)nc1)S(C)(=O)=O` (centres undefined), the Percent Effect was -4.1%.

On to `COCCN1C(=O)CO[C@H]2CN(S(=O)(=O)c3ccccc3)C[C@H]21`, for which the Percent Effect came out at -1.73%.

For the compound `Cc1cnn(CC2CCCN2Cc2nc(N)c3ccccc3n2)c1` (centres undefined), the Percent Effect turned out to be 57.9%.

`CCC(CC)c1nnc(NC(=O)NC(C)Cn2cccn2)s1` (centres undefined): the Percent Effect is 69.6%.

On to `CC[C@H]1CN2CC[C@H]1C[C@@H]2CNCc1ccc(OC(F)(F)F)cc1`, for which the Percent Effect is -0.828%.

Take `CCCS(=O)(=O)N1CC[C@H]2O[C@H](c3nnc(C)o3)CC[C@H]21`: the Percent Effect was -5.84%.

Turning to `COc1ccc2nnc(CCC(=O)NCc3cccn3C)n2n1`, the Percent Effect is 1.87%.

As to `CC(C)NC(=O)N1CCC2(CC1)C(=O)NCCN2Cc1ccccc1`, the Percent Effect amounted to -4.29%.

For `Cc1nnc([C@@]23CCO[C@@H]2CCN(S(C)(=O)=O)C3)o1`, the Percent Effect was determined as 14.4%.

Regarding `c1cnc(-c2nc(CN3CCCC(Cn4cncn4)C3)cs2)nc1` (centres undefined), the Percent Effect is -1.17%.

On to `O=C(c1ccno1)N1CCN2C(=O)N(Cc3ccc(F)cc3)C[C@H]2C1`, for which the Percent Effect amounted to 0.0753%.

`CCN1CCN(C(=O)c2cc(-c3ccc(C)o3)n[nH]2)[C@H]2CS(=O)(=O)C[C@H]21`: the Percent Effect is 2.31%.

For `Cc1csc(C(=O)NCCN2CCC(c3cccs3)CC2)c1`, the Percent Effect is 0.44%.

Take `c1cnc(N2CC[C@@H]3[C@@H]2CCN3Cc2cccs2)nc1`: the Percent Effect is -3.73%.

For the compound `NC[C@H]1CC[C@H](c2c(C(N)=O)sc3ccccc32)CC1`, the Percent Effect was -6.86%.

As for `CCn1c(C(=O)N2CCN(CC(C)O)CC2)cc2ccccc21` (centres undefined), the Percent Effect worked out at 0.24%.

`O=C([C@H]1CN(Cc2nccs2)C[C@H]2OCC[C@@H]12)N1CCCC1`: the Percent Effect was 4.93%.

Turning to `Cn1ccnc1CN1CCN2C[C@H](Oc3ccccc3)C[C@H]2C1`, the Percent Effect is 2.44%.

Take `Cc1ccc(N2CC[C@H]3OCC[C@@]3(C(=O)N3CCCC3)C2)nn1`: the Percent Effect is 1.02%.

Turning to `CS(=O)(=O)NC[C@]12COC[C@H]1CN(C(=O)c1ccccc1)C2`, the Percent Effect stood at -5.18%.

For `O=C(c1ccnnc1)N1C[C@@H]2C[C@@H](c3nc(C4CC4)cs3)O[C@@H]2C1`, the Percent Effect is 2.42%.

As to `c1cnc(N2CCO[C@H]3CN(Cc4ccsc4)C[C@H]32)nc1`, the Percent Effect is -4.69%.

Consider `CSc1ccc(C(=O)N2CCOCC2c2c(C)nn(C)c2C)o1` (centres undefined), for which the Percent Effect was determined as -3.05%.

Consider `COc1ccccc1C1(C(=O)NCCN2CCOCC2)CCOCC1`, for which the Percent Effect is -0.235%.
